Consider six molecules from the supplement of paper PMC9262897, “Low-cost anti-mycobacterial drug discovery using engineered E. coli” (Nature Communications, 2022).

Common to all, as to experiment: growth (OD600 after 10 h); higher = more growth (less inhibition)
Experiment [1] concerns E. coli TESEC Alr+ wild-type control. The following applies: compound 0.1 mM; raw OD600 reference: median of DMSO wells 0.241, cell-free background 0.041. The protocol:
(§1)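 TESEC Mtb Alr E. coli, or the Alr+ wild-type control, in 384-well plates with Prestwick library compounds at 0.1 mM and 1% DMSO, across arabinose induction levels of 1E3 to 1E7 nM. Growth is read as OD600 after 10 h at 37 °C in triplicate biological replicates.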

Experiment [2] relates to E. coli TESEC Mtb Alr. The following applies: compound 0.1 mM. The protocol: as §1
The subject of the next experiment is E. coli TESEC Mtb Asd. The following applies: compound 0.1 mM. The procedure: (§2)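 TESEC E. coli strains in which the native enzyme is deleted and replaced by arabinose-inducible Mtb Asd, DapB, CysH or TrpD, each grown in its selective medium. Strains were screened against the Prestwick library at 0.1 mM and 1% DMSO in 384-well format at low and high arabinose induction. Growth is read as OD600 after 10 h in triplicate.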

In another experiment the test system is E. coli TESEC Mtb DapB. Conditions: compound 0.1 mM. The procedure:
as §2

Experiment [3] has as its system E. coli TESEC Mtb Alr. The following applies: compound 0.1 mM. The procedure: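 TESEC Mtb Alr E. coli (ΔaraC ΔtolC ΔentC Δalr ΔdadX, arabinose-inducible Mtb Alr) or the Alr+ wild-type control strain, grown in defined M9-fructose medium without D-alanine in 96-well plates with Prestwick library compounds at 0.1 mM and 1% DMSO. Low Alr induction is 0.1 µM arabinose and high induction is 10 mM arabinose.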
The source holds these as a separate data set.

The mark [4] stands for this setting: arabinose 1000 nM, raw OD600 reference: median of DMSO wells 0.294, cell-free background 0.041.
[5] abbreviates: arabinose 10000 nM, raw OD600 reference: median of DMSO wells 0.264, cell-free background 0.041.
[6] abbreviates: arabinose 100000 nM, raw OD600 reference: median of DMSO wells 0.201, cell-free background 0.041.
Where [7] appears, read: arabinose 1000000 nM, raw OD600 reference: median of DMSO wells 0.193, cell-free background 0.041.
Setting [8] is: arabinose 10000000 nM, raw OD600 reference: median of DMSO wells 0.146, cell-free background 0.041.
Where [9] appears, read: arabinose induction (level): High, raw OD600 reference: median of DMSO wells 0.331, cell-free background 0.041.
Setting [10] is: arabinose induction (level): Low, raw OD600 reference: median of DMSO wells 0.417, cell-free background 0.041.
[11] abbreviates: arabinose induction (level): High, raw OD600 reference: median of DMSO wells […], cell-free background 0.041.
Setting [12] is: arabinose induction (level): Low, raw OD600 reference: median of DMSO wells 0.227, cell-free background 0.041.
The mark [13] stands for this setting: arabinose 100 nM, raw OD600 reference: median of DMSO wells 0.413, cell-free background 0.052.
[14] abbreviates: arabinose 10000000 nM, raw OD600 reference: median of DMSO wells […], cell-free background 0.052.

The structures appear in SMILES notation. Structures can show the parent of a compound that is named as a salt. ± gives the standard deviation of the averaged measurements.

On to `C[C@]12CC[C@@H]3c4ccc(O)cc4CC[C@H]3[C@@H]1CCC2=O` [Estrone], for which the growth in experiment [1] was 0.185 ± 0.0043; in the experiment on E. coli TESEC Mtb Alr [2] (setting [4]), 0.249 ± 0.0084; with E. coli TESEC Mtb Alr [2] (setting [5]), 0.23 ± 0.0023; in the experiment on E. coli TESEC Mtb Alr [2] (setting [6]), 0.187 ± 0.0045; with E. coli TESEC Mtb Alr [2] (setting [7]), 0.153 ± 0.0041; with E. coli TESEC Mtb Alr [2] (setting [8]), 0.129 ± 0.0036. Moreover, the growth with E. coli TESEC Mtb Asd (setting [9]) was 0.281 ± 0.031; in the experiment with E. coli TESEC Mtb Asd (setting [10]), 0.36 ± 0.074; in the experiment with E. coli TESEC Mtb DapB (setting [11]) it was 0.208 ± 0.026; in the experiment on E. coli TESEC Mtb DapB (setting [12]) it was 0.201 ± 0.022; with E. coli TESEC Mtb Alr [3] (setting [13]) it was 0.402 ± 0.011; in the experiment with E. coli TESEC Mtb Alr [3] (setting [14]), 0.291 ± 0.0057.
Take `OCCN1C[C@H](O)[C@@H](O)[C@H](O)[C@H]1CO` [Miglitol]: the growth in experiment [1] is 0.243 ± 0.0029; in the experiment with E. coli TESEC Mtb Alr [2] (setting [4]), 0.285 ± 0.0045; in the experiment on E. coli TESEC Mtb Alr [2] (setting [5]), 0.26 ± 0.0085; with E. coli TESEC Mtb Alr [2] (setting [6]), 0.204 ± 0.02; in the experiment with E. coli TESEC Mtb Alr [2] (setting [7]), 0.184 ± 0.0057; in the experiment on E. coli TESEC Mtb Alr [2] (setting [8]) it was 0.145 ± 0.0034. For the same molecule, the growth in the experiment with E. coli TESEC Mtb Asd (setting [9]) is 0.358 ± 0.084; in the experiment with E. coli TESEC Mtb Asd (setting [10]), 0.42 ± 0.084; in the experiment on E. coli TESEC Mtb DapB (setting [11]), 0.207 ± 0.031; with E. coli TESEC Mtb DapB (setting [12]) it was 0.223 ± 0.029; with E. coli TESEC Mtb Alr [3] (setting [13]) it was 0.406 ± 0.011; in the experiment with E. coli TESEC Mtb Alr [3] (setting [14]), 0.324 ± 0.051.
As for `CO[C@@]1(NC(=O)C(C(=O)O)c2ccc(O)cc2)C(=O)N2C(C(=O)O)=C(CSc3nnnn3C)CO[C@@H]21` (some centres not stated) [Moxalactam disodium salt], the growth in experiment [1] stood at 0.03947 ± 0.00038; in the experiment on E. coli TESEC Mtb Alr [2] (setting [4]), 0.0445 ± 0.0063; in the experiment with E. coli TESEC Mtb Alr [2] (setting [5]), 0.0401 ± 0.00064; in the experiment on E. coli TESEC Mtb Alr [2] (setting [6]), 0.039 ± 0.0013; in the experiment on E. coli TESEC Mtb Alr [2] (setting [7]), 0.03987 ± 0.00015; in the experiment on E. coli TESEC Mtb Alr [2] (setting [8]), 0.0393 ± 0.00046. Also, the growth was 0.0546 ± 0.0041 in the experiment with E. coli TESEC Mtb Asd (setting [9]); 0.0559 ± 0.007 in the experiment with E. coli TESEC Mtb Asd (setting [10]); 0.0504 ± 0.0038 with E. coli TESEC Mtb DapB (setting [11]); 0.0472 ± 0.001 with E. coli TESEC Mtb DapB (setting [12]); 0.0472 ± 0.00072 with E. coli TESEC Mtb Alr [3] (setting [13]); 0.056 ± 0.0067 in the experiment with E. coli TESEC Mtb Alr [3] (setting [14]).
Consider `Nc1ccc(S(N)(=O)=O)cc1` [Sulfanilamide], for which the growth worked out at 0.249 ± 0.008 in experiment [1]; 0.302 ± 0.011 in the experiment with E. coli TESEC Mtb Alr [2] (setting [4]); 0.2715 ± 0.0023 in the experiment on E. coli TESEC Mtb Alr [2] (setting [5]); 0.248 ± 0.014 in the experiment with E. coli TESEC Mtb Alr [2] (setting [6]); 0.205 ± 0.0051 in the experiment on E. coli TESEC Mtb Alr [2] (setting [7]); 0.142 ± 0.0052 with E. coli TESEC Mtb Alr [2] (setting [8]). For the same molecule, the growth came out at 0.318 ± 0.027 with E. coli TESEC Mtb Asd (setting [9]); 0.446 ± 0.0081 in the experiment on E. coli TESEC Mtb Asd (setting [10]); 0.217 ± 0.022 in the experiment with E. coli TESEC Mtb DapB (setting [11]); 0.263 ± 0.038 with E. coli TESEC Mtb DapB (setting [12]); 0.388 ± 0.033 with E. coli TESEC Mtb Alr [3] (setting [13]); 0.386 ± 0.0053 in the experiment on E. coli TESEC Mtb Alr [3] (setting [14]).
Regarding `C[C@]12C=CC(=O)C=C1CC[C@H]1[C@@H]3C[C@@H](O)[C@](O)(C(=O)CO)[C@@]3(C)C[C@H](O)[C@@]12F` [Triamcinolone], the growth in experiment [1] was 0.222 ± 0.0077; in the experiment on E. coli TESEC Mtb Alr [2] (setting [4]) it was 0.256 ± 0.033; in the experiment on E. coli TESEC Mtb Alr [2] (setting [5]), 0.266 ± 0.0064; in the experiment with E. coli TESEC Mtb Alr [2] (setting [6]) it was 0.157 ± 0.014; in the experiment with E. coli TESEC Mtb Alr [2] (setting [7]) it was 0.142 ± 0.0088; in the experiment on E. coli TESEC Mtb Alr [2] (setting [8]), 0.127 ± 0.0023. The growth in the experiment with E. coli TESEC Mtb Asd (setting [9]) stood at 0.222 ± 0.011; in the experiment with E. coli TESEC Mtb Asd (setting [10]) it was 0.452 ± 0.014; in the experiment with E. coli TESEC Mtb DapB (setting [11]), 0.191 ± 0.014; in the experiment on E. coli TESEC Mtb DapB (setting [12]) it was 0.229 ± 0.022; in the experiment on E. coli TESEC Mtb Alr [3] (setting [13]) it was 0.4315 ± 0.0037; in the experiment with E. coli TESEC Mtb Alr [3] (setting [14]) it was 0.306 ± 0.03.
For `CC(=O)O[C@]1(C(C)=O)CC[C@H]2[C@@H]3C=C(Cl)C4=CC(=O)CC[C@]4(C)[C@H]3CC[C@@]21C` [Chlormadinone acetate], the growth in experiment [1] is 0.15 ± 0.0069; in the experiment on E. coli TESEC Mtb Alr [2] (setting [4]), 0.156 ± 0.0078; in the experiment with E. coli TESEC Mtb Alr [2] (setting [5]) it was 0.0802 ± 0.014; in the experiment on E. coli TESEC Mtb Alr [2] (setting [6]), 0.148 ± 0.0022; with E. coli TESEC Mtb Alr [2] (setting [7]), 0.0653 ± 0.0047; in the experiment with E. coli TESEC Mtb Alr [2] (setting [8]) it was 0.11 ± 0.0088. Moreover, the growth in the experiment on E. coli TESEC Mtb Asd (setting [9]) turned out to be 0.12 ± 0.0098; in the experiment with E. coli TESEC Mtb Asd (setting [10]), 0.0867 ± 0.0071; in the experiment with E. coli TESEC Mtb DapB (setting [11]), 0.0988 ± 0.0082; with E. coli TESEC Mtb DapB (setting [12]) it was 0.109 ± 0.029; with E. coli TESEC Mtb Alr [3] (setting [13]), 0.3733 ± 0.0037; in the experiment on E. coli TESEC Mtb Alr [3] (setting [14]), 0.203 ± 0.03.
